Data on 14 molecules can be found in PubChem BioAssay.

Test [1] can be described thus: inhibitors of TNFa-induced NFkB p65 translocation, primary screen, imaging, HUVEC, MLSMR starter and 10KST1 sets (AID 438).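 Further: compound added about 3h40 before a 20 min TNFalpha stimulation.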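 On inhibition: signal is the nuclear over cytoplasmic p65 intensity ratio per well.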 Particulars: HUVEC TNFa-induced p65 nuclear translocation; cell count: measured here: nuclei count (cytotoxicity indicator), at 2.08 µM; inhibition: at 2 µM, stronger effect = higher value, 0% TNFa-plus-vehicle, 100% no-TNFa wells.
Test [2] can be described thus: inhibitors of mutant huntingtin aggregation, primary screen, imaging, exon1htt(103Q)mCFP cells, high-content imaging (AID 483;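 active means visual image review flags a hit and inhibition of aggregation exceeds 20%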;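 further: compound exposure lasted 3 days before fixation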;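 on nuclei count: percent of the per-plate median nuclei count of sample wells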). Particulars: exon1htt(103Q)mCFP cell line, aggregate imaging, at 2 µM; inhibition of aggregation: stronger effect = higher value; nuclei count: measured here: cell count, toxicity.
The nature of test [3]: inhibitors of E-selectin induction by TNFa, primary screen, imaging, HUVEC, immunofluorescence, MLSMR starter and 10KST1 sets (AID 487;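 active means visually confirmed hit in the image check and inhibition above 20%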;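 on inhibition: signal is fraction of cell area covered by stained E-selectin grains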;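 on nuclei count: 100% = median nuclei count of all wells on the same plate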). Particulars: HUVEC TNFalpha-induced E-selectin immunofluorescence imaging, at 2 µM; inhibition: stronger effect = higher value; nuclei count: measured here: cell number, toxicity.
Test [4] deals with Voltage-gated potassium channel subunit beta-2 (Rattus norvegicus) (UniProt P62483). In words: KvBeta enzyme negative modulators, primary screen, biochemical, NADPH fluorescence (AID 622;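 active means fluorescence slope higher than the sample average by over 3 SD, cut at about -0.22 in these data, passing the limit was not always enough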;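 further: slope of raw intensity against log time taken from 70 to 1610 s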). Particulars: recombinant KvBeta, 4-cyanobenzaldehyde reduction, at 10 µM, stronger effect = higher value.
The target is the same in test [5]. In words: KvBeta positive modulators, primary screen, biochemical, NADPH fluorescence (AID 623;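 active means NADPH fluorescence slope more negative than the mean of all samples by about 3 SD, 99.7% confidence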;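 further: fluorescence intensity change per second fitted from 20 to 320 s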). Conditions: Recombinant KvBeta, NADPH fluorescence decrease slope, 10 min; at 10 µM; stronger effect = lower value.
Test [6] addresses Alpha-2C adrenergic receptor (Homo sapiens) (UniProt P18825). Kind of test: modulators of alpha2C/GIRK thallium flux, primary screen, cell-based, HEK293 alpha2C/GIRK1/2 (AID 624;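 active means fluorescence slope after compound addition differing from the mean of all screened samples at 99.7% confidence, in either direction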;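 further: slope of fluorescence ratio to pre-addition baseline per second over 15 to 24 s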). Particulars: thallium flux BTC fluorescence, at 10 µM, actives lie on both sides.
Test [7] can be described thus: inhibitors of Sendai virus-induced IRF3 signaling, primary screen, TLR/RLR signaling modifier project, cell-based, Sendai virus stimulus, luciferase, 10K MLSCN set (AID 602276;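 active means inhibition at or above 50% at 10 µM; inactive means inhibition below 50%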;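 further: firefly luciferase from ISG56 promoter only with Renilla not read in this screen; 0% = Sendai virus plus DMSO and 100% = medium plus DMSO without virus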). Conditions: HEK293 RL24 IRF3 luciferase reporter, at 10 µM, stronger effect = higher value. A general note: Reporter assays use an easily measured gene product as a stand-in for the process of interest.

Test [8] can be described thus: inhibitors of poly I:C-induced TLR3 signaling, primary screen, cell-based, poly I:C stimulus, luciferase, 10K MLSCN set (AID 602277;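 active means inhibition of the reporter signal at or above 50%; inactive means inhibition below 50%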). Particulars: HEK293-TLR3 RL24 IRF3 luciferase reporter, at 10 µM, stronger effect = higher value.

Activity calls are given as the source filed them.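 How the source made its calls, unless noted: active means inhibition above 20% together with a positive visual image hit; inconclusive means visual image hit but inhibition not above 20%; inactive means no visual image hit.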

Alpha-2C adrenergic receptor (Homo sapiens), sequence (P18825 whole entry, looked up): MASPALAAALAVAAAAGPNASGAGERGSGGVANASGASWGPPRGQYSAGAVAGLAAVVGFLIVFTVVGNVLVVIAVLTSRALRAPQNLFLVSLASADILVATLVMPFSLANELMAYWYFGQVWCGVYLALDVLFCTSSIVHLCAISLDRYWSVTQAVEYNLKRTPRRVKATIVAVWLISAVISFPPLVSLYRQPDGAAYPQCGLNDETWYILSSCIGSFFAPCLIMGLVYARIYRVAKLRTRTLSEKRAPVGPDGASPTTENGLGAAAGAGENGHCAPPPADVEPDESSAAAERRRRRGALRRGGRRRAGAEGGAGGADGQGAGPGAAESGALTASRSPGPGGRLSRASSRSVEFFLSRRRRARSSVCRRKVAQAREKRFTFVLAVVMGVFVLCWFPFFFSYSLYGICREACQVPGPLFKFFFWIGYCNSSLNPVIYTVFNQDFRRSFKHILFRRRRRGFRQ
Voltage-gated potassium channel subunit beta-2 (Rattus norvegicus), sequence (P62483 whole entry, looked up): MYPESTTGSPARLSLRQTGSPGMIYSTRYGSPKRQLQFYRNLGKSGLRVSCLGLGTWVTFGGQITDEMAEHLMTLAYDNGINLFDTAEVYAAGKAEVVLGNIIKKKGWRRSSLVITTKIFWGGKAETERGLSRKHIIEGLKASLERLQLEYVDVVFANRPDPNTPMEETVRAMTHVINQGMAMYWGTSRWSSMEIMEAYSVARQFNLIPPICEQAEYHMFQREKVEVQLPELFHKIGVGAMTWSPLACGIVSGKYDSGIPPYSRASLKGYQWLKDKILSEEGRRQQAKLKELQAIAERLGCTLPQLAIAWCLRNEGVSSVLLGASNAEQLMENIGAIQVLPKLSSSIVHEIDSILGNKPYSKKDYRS

Consider `O=C1NC2(Nc3ccccc31)C(=O)Nc1ccccc12` (centres undefined), for which the cell count in test [1] was 361. In addition, the inhibition in test [1] is -4.3% (inactive); in test [3], -129% (inactive); in test [7] it was 13.7% (inactive); in test [8], 37.4% (inactive). The inhibition of aggregation in test [2] was 6.1% (inactive). The nuclei count was found to be 102% in test [2] and 106% in test [3]. For the same molecule, the fluorescence slope in test [4] was -0.355 (inactive). Further, in test [5], the NADPH fluorescence slope is -4.5e-06 (inactive). In addition, the slope in test [6] was 0.00484 (inactive).
As to `COc1cc(SC)ccc1C(=O)Nc1ccon1`, in test [1], the cell count came to 461. The inhibition was -10.3% (inactive) in test [1], 20.1% (inactive) in test [3], -57.7% (inactive) in test [7] and -144% (inactive) in test [8]. The inhibition of aggregation in test [2] was -0.3% (inactive). The nuclei count in test [2] is 93%; in test [3], 91.2%. Besides, the fluorescence slope in test [4] was -0.608 (inactive). Further, the NADPH fluorescence slope in test [5] was 2.8e-05 (inactive). Moreover, in test [6], the slope is 0.00729 (inactive).
Turning to `COc1ccc2c(CC(=O)Nc3ccc(OC)c(NS(=O)(=O)c4ccc(F)cc4)c3)coc2c1`, the cell count in test [1] was 403. In addition, the inhibition in test [1] is -1.4% (inactive); in test [3], -29.3% (inactive); in test [7], 9% (inactive); in test [8], 18.5% (inactive). For the same molecule, the inhibition of aggregation in test [2] was 2.9% (inactive). Also, the nuclei count in test [2] came to 116%; in test [3] it was 100%. Also, the fluorescence slope in test [4] was -0.275 (inactive). Besides, the NADPH fluorescence slope in test [5] is -8.3e-06 (inactive). The slope in test [6] is 0.00715 (inactive).
Take `Cn1c(=O)[nH]c(=O)c2c1nc(NC1CCCCC1)n2CC(=O)NC1CCCCC1`: the cell count in test [1] was 751. Also, the inhibition in test [1] is -14.7% (inactive); in test [3] it was 10.2% (inactive); in test [7], 18.1% (inactive); in test [8] it was 21.1% (inactive). For the same molecule, the inhibition of aggregation in test [2] is 12.1% (inactive). Moreover, the nuclei count in test [2] was found to be 90.9%; in test [3], 105%. For the same molecule, the fluorescence slope in test [4] is -0.4 (inactive). Also, the NADPH fluorescence slope in test [5] is 8.4e-06 (inactive). The slope in test [6] is 0.00653 (inactive).
For the molecule `Cc1noc(/C=C/N(C)C)c1S(=O)(=O)N1CCCC(C(=O)N2CCc3ccccc32)C1` (centres undefined), the cell count in test [1] was 620. For the same molecule, the inhibition was -4% (inactive) in test [1], -16.5% (inactive) in test [3], 11.8% (inactive) in test [7] and 45.3% (inactive) in test [8]. Also, the inhibition of aggregation in test [2] was -4.7% (inactive). Moreover, the nuclei count in test [2] is 86.6%; in test [3], 95.3%. Moreover, in test [4], the fluorescence slope is -0.537 (inactive). The NADPH fluorescence slope in test [5] was -5.3e-05 (inactive). The slope in test [6] is 0.00689 (inactive).
As to `CCN1C(=O)C(C(=O)Nc2ccc(OC)cc2)C2CC1(C)Oc1ccccc12` (centres undefined), the cell count in test [1] turned out to be 489. Also, the inhibition in test [1] was 4.3% (inactive); in test [3], -4.8% (inactive); in test [7] it was -34.3% (inactive); in test [8] it was -51.5% (inactive). In addition, in test [2], the inhibition of aggregation is -2% (inactive). In addition, the results for the nuclei count in test [2] and in test [3] were 104% and 102%, respectively. Also, in test [4], the fluorescence slope is -0.305 (inactive). The NADPH fluorescence slope in test [5] was -5.8e-05 (inactive). For the same molecule, the slope in test [6] is 0.0052 (inactive).
`O=S(=O)(c1ccc2ccccc2c1)N1CCCCC1`: the cell count in test [1] came out at 424. The inhibition in test [1] is 2.6% (inactive); in test [3], 20.8% (inactive); in test [7], 13.9% (inactive); in test [8] it was 33.1% (inactive). Also, the inhibition of aggregation in test [2] is 7% (inactive). Further, the nuclei count in test [2] and in test [3] was 104% each time. Further, the fluorescence slope in test [4] was -0.413 (inactive). In addition, the NADPH fluorescence slope in test [5] is -2.4e-06 (inactive). Besides, in test [6], the slope is 0.00701 (inactive).
With `COc1ccccc1NC(=O)N1CCN(c2ccccc2F)CC1`, the cell count in test [1] came to 209. Further, the inhibition in test [1] is 2.5% (inactive); in test [3], -100% (inactive); in test [7], 11.9% (inactive); in test [8] it was -4.11% (inactive). In addition, in test [2], the inhibition of aggregation is -10.6% (inactive). Moreover, the nuclei count in test [2] turned out to be 99.1%; in test [3], 102%. In test [4], the fluorescence slope is -0.388 (inactive). In addition, the NADPH fluorescence slope in test [5] was -3.6e-05 (inactive). Besides, in test [6], the slope was 0.00564 (inactive).
With `Cc1ccc(CNC(=O)C2CCCN(S(=O)(=O)c3cnc[nH]3)C2)cc1` (centres undefined), the cell count in test [1] was 768. Also, the inhibition was -11% (inactive) in test [1], -23.4% (inactive) in test [3], -2.34% (inactive) in test [7] and 15.9% (inactive) in test [8]. Besides, in test [2], the inhibition of aggregation is -30.5% (inactive). The figures for the nuclei count in test [2] and in test [3] were 102% and 92.7%, respectively. The fluorescence slope in test [4] is -0.538 (inactive). For the same molecule, the NADPH fluorescence slope in test [5] was -1.6e-05 (inactive). Also, the slope in test [6] is 0.00735 (inactive).
For `CCCCn1c(CN2CCN(c3ccccc3)CC2)nc2c1c(=O)n(C)c(=O)n2C`, in test [1], the cell count stood at 702. Besides, the inhibition was -11.5% (inactive) in test [1], -17.7% (inactive) in test [3], 1.46% (inactive) in test [7] and -8.66% (inactive) in test [8]. For the same molecule, in test [2], the inhibition of aggregation is -3.7% (inactive). Besides, the nuclei count is 90.6% in test [2] and 117% in test [3]. Moreover, the fluorescence slope in test [4] was -0.542 (inactive). Besides, the NADPH fluorescence slope in test [5] is -4.7e-05 (inactive). Also, the slope in test [6] was 0.00817 (inactive).
As to `Cc1ccc(NC(=O)CSc2nnc(-c3cnccn3)n2Cc2ccco2)cc1C`, the cell count in test [1] was found to be 228. Moreover, the inhibition was -3.5% (inactive) in test [1], 35.1% (inactive) in test [3], 6.92% (inactive) in test [7] and 17.3% (inactive) in test [8]. In addition, the inhibition of aggregation in test [2] is 4.6% (inactive). Further, the nuclei count stood at 76.2% in test [2] and 65.4% in test [3]. Also, the fluorescence slope in test [4] is -0.418 (inactive). The NADPH fluorescence slope in test [5] was 3.1e-05 (inactive). Further, in test [6], the slope is 0.00338 (inactive).
For `Cc1cc(-c2ccccc2)c(C#N)c(N)n1`, the cell count in test [1] was determined as 331. For the same molecule, the inhibition in test [1] is -6.4% (inactive); in test [3] it was -11.3% (inactive); in test [7], 18.7% (inactive); in test [8], 34.2% (inactive). Besides, the inhibition of aggregation in test [2] was -10.4% (inactive). Further, the nuclei count amounted to 94.7% in test [2] and 115% in test [3]. Besides, the fluorescence slope in test [4] was -0.394 (inactive). Further, the NADPH fluorescence slope in test [5] is -6.4e-07 (inactive). Further, in test [6], the slope is 0.00466 (inactive).
As to `C=CCNC(=O)c1cccc(Br)c1`, the cell count in test [1] amounted to 399. For the same molecule, the inhibition was 6.3% (inactive) in test [1], -24.7% (inactive) in test [3], -5.88% (inactive) in test [7] and 7.57% (inactive) in test [8]. For the same molecule, the inhibition of aggregation in test [2] was -3.3% (inactive). Also, the nuclei count in test [2] came out at 101%; in test [3], 115%. Further, in test [4], the fluorescence slope was -0.448 (inactive). For the same molecule, the NADPH fluorescence slope in test [5] is 1.8e-05 (inactive). Moreover, the slope in test [6] was 0.00497 (inactive).
Regarding `CCc1ccc(C=NC23CN4CN(CN(C4)C2)C3)s1`, the cell count in test [1] worked out at 319. Also, the inhibition in test [1] is -14.4% (inactive); in test [3], -41.8% (inactive); in test [7] it was -1.05% (inactive); in test [8], -0.158% (inactive). The inhibition of aggregation in test [2] was -5.7% (inactive). The nuclei count in test [2] was found to be 106%; in test [3], 122%. In addition, the fluorescence slope in test [4] is -0.438 (inactive). For the same molecule, in test [5], the NADPH fluorescence slope was 5.9e-05 (inactive). For the same molecule, in test [6], the slope was 0.00606 (inactive).

In general, inhibition refers to the drop in the measured response relative to a control, in per cent.
